As a reminder, the inhibition is the drop in the measured response relative to a control, in per cent.

Data on 32 compounds can be found in PubChem BioAssay.

Test [1] has as its system transactivating tegument protein VP16 (Human herpesvirus 1). In words: compounds suppressing VP16-driven luciferase signal – cell-based, luminescence, single concentration, counter-screen for SRC2 inhibitor project (AID 652007; in the data active means inhibition above about 36%). The settings on record: cell-based VP16 transactivation luciferase reporter, at 8.9 µM, hits give high values.
In test [2] the target is Nuclear receptor coactivator 2 (Homo sapiens) (UniProt Q15596). In words: inhibition of GAL4-SRC2 driven luciferase expression – cell-based, luminescence, HEK293, triplicate, confirmation (AID 652008).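 Further: 0% = DMSO-treated cells and 100% = Gossypol at 36 µM.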 The settings on record: HEK293 GAL4-SRC2 luciferase reporter, at 8.9 µM, hits give high values.

SMILES strings stand for the structures. A number with no mark means an inactive call. The source made the active and inactive calls.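 How the source made its calls, unless noted: active means mean inhibition above 46.5%, the solvent-only control mean plus 3 SD; inactive means the rest.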

Nuclear receptor coactivator 2 (Homo sapiens), sequence (Q15596 whole entry, looked up, the tested form may be a part): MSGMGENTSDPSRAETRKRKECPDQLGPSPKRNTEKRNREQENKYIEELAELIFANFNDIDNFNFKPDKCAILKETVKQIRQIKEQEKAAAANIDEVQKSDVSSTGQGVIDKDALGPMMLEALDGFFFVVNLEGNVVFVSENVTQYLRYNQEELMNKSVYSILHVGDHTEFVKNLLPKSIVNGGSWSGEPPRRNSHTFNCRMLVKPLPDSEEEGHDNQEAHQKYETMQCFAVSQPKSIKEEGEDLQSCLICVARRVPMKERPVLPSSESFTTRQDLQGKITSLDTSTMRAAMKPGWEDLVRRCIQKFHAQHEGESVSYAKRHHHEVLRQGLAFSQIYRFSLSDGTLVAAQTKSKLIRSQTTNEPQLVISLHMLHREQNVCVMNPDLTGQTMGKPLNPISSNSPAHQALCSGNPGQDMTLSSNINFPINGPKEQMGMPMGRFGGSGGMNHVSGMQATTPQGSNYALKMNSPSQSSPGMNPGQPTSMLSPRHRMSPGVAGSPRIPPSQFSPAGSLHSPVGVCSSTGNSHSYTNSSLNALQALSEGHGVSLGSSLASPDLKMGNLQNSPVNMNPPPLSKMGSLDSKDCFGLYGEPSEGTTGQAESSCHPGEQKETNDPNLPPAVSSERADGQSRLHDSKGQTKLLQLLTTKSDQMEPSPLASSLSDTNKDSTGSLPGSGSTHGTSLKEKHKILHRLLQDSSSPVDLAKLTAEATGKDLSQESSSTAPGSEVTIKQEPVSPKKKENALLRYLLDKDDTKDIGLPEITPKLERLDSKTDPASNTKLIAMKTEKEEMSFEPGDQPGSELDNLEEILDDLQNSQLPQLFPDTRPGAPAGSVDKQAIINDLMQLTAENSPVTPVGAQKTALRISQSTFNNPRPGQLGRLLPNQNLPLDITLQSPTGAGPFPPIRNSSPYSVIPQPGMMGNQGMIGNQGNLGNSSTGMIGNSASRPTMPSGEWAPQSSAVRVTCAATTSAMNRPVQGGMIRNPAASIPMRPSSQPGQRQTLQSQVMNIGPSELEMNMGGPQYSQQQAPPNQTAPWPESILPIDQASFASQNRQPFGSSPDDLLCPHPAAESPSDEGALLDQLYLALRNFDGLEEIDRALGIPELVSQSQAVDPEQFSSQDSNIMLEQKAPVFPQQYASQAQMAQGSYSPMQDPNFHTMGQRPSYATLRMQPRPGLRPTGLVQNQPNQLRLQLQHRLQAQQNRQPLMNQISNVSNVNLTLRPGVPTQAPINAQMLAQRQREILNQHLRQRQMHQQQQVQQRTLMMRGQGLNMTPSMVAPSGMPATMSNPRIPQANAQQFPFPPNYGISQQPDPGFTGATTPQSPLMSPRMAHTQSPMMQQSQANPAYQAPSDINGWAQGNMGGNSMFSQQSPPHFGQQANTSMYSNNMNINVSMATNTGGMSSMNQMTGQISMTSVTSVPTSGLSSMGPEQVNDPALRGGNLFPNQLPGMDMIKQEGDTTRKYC

Regarding `O=[N+]([O-])c1cc(Br)c(Nc2ccccc2)c([N+](=O)[O-])c1`, the inhibition in test [1] was -21.9%; in test [2], -12.5%.

Consider `COc1ccc(CNCc2ccc(C(F)(F)F)cc2)cc1OC`, for which the inhibition was 0.19% in test [1] and -3.81% in test [2].

Take `CCN(CC)S(=O)(=O)c1ccc(/C=C/C(=O)OCC(=O)NCc2ccc3c(c2)OCO3)cc1`: the figures for the inhibition in test [1] and in test [2] were -0.7% and -11.1%, respectively.

Take `COCc1cc(N2CCN(C(=O)OC(C)(C)C)C[C@H]2C)ccc1N1CCS(=O)(=O)CC1`: the inhibition was 5.52% in test [1] and 33.9% in test [2].

For the compound `CCc1cccc(C)c1NC(=O)CSc1nnc(CCCOc2ccc(Cl)cc2Cl)n1C`, the inhibition in test [1] is -13.2%; in test [2], -8.02%.

As to `Oc1cccc(C(Nc2nccs2)c2ccc3cccnc3c2O)c1` (centres undefined), the inhibition in test [1] is -15.2%; in test [2], 7.61%.

Turning to `Cc1c(CCC(=O)N2CCC[C@H]2C(=O)O)c(=O)oc2c(C)c3oc4c(c3cc12)CCCC4`, the inhibition in test [1] was 39% (active); in test [2] it was 37.5%.

Regarding `CCOc1ccc(NC(=S)C(C#N)=C2N(C)c3ccccc3N2C)cc1`, the inhibition in test [1] was -4.65%; in test [2] it was -15.8%.

With `Cc1ccc(S(=O)(=O)N2CCN(C(=O)c3cc4c(C)nn(-c5ccccc5C)c4s3)CC2)cc1`, the inhibition in test [1] is 4.9%; in test [2] it was 4.62%.

Consider `CC(C)(C)C(=O)Nc1nnc(CSCc2ccccc2F)s1`, for which the values for the inhibition in test [1] and in test [2] were -20.9% and 9.89%, respectively.

`CC(=O)CCc1ccc(OCCCCN2CCC(Cc3ccccc3)CC2)cc1`: the inhibition was 13.2% in test [1] and 0.94% in test [2].

Turning to `Cc1cc(C(=O)COc2cccnc2[N+](=O)[O-])c(C)n1-c1ccccc1F`, the inhibition in test [1] was -54.6%; in test [2], 62.7% (active).

Turning to `CCN(CC)C(=O)C1CCCN(c2ncnc3c2cnn3-c2ccc(Cl)cc2)C1` (centres undefined), the inhibition in test [1] is -32.6%; in test [2], 58.8% (active).

As to `OC[C@@H]1CN(Cc2ccc(-c3ccccc3)cc2)C[C@H](n2cnc3c(NCc4ccc(F)cc4)ncnc32)O1`, the results for the inhibition in test [1] and in test [2] were 20.8% and 22.9%, respectively.

For `CC(C)(C)c1ccc(-c2n[nH]c(=S)n2C2CCCC2)cc1`, the inhibition is 1.72% in test [1] and 3.48% in test [2].

`O=C(NCc1cccnc1)c1cc(Sc2ccc(F)cc2F)nc2ccccc12`: the inhibition in test [1] is 3%; in test [2] it was 16.4%.

With `COc1cc(NC(=O)c2cccs2)c(C(=O)OCC(=O)c2cc(C)n(-c3ccccc3)c2C)cc1OC`, the inhibition in test [1] was 27.5%; in test [2], 67% (active).

With `O=C(O)Cc1nn(Cc2ccc(Cl)cc2)c(=O)c2ccccc12`, the inhibition in test [1] is -13.4%; in test [2], -30.9%.

On to `CCOC(=O)C1(CC2CC2)CCN(Cc2cnc(-c3ccccc3C)nc2)CC1`, for which the inhibition is 3.57% in test [1] and 3.04% in test [2].

With `COC(=O)C1=C(C)N(Cc2ccccc2C(F)(F)F)C(=NCc2ccccc2)NC1c1ccc(Cl)cc1` (centres undefined), the inhibition in test [1] is 2.66%; in test [2], 1.39%.

`Cc1cc(Cl)ccc1OCCCC(=O)NO`: the inhibition in test [1] is 6.12%; in test [2], 32.7%.

As for `COc1ccc(N2CCN(C(=O)CCCCCn3c(=S)[nH]c4ccc(N5CCOCC5)cc4c3=O)CC2)cc1`, the inhibition in test [1] was -3.27%; in test [2], -4.46%.

With `Nc1ccc(-c2cc3ccccc3c(=O)o2)cc1`, the values for the inhibition in test [1] and in test [2] were -7.3% and 79.1% (active), respectively.

As for `O=C(CSc1nc2nc(-c3cccs3)cc(C(F)(F)F)c2c(=O)[nH]1)C(F)(F)F`, the inhibition is -28.3% in test [1] and 10% in test [2].

`O=C1/C(=C/c2ccncc2)CCC/C1=C\c1ccncc1`: the inhibition in test [1] is 89.1% (active); in test [2], 98.1% (active).

For `CCOc1ccc(NS(=O)(=O)c2ccc(C(=O)NC3CCN(Cc4ccccc4)CC3)cc2)cc1`, the inhibition in test [1] was -3.23%; in test [2], 8.19%.

`CC1CN(C(=O)CCC(=O)N2CCN(c3cccc(C(F)(F)F)c3)CC2)c2ccccc2O1` (centres undefined): the inhibition in test [1] is 15.6%; in test [2] it was 23.5%.

For the compound `Cc1c(CCC(=O)NCCCC(=O)O)c(=O)oc2cc3oc4c(c3cc12)CCCC4`, the figures for the inhibition in test [1] and in test [2] were 47.5% (active) and 65% (active), respectively.

With `Cc1ccc(-c2nnc(SCCC(=O)N3CCOCC3)o2)cc1`, the inhibition was -40.9% in test [1] and -16.8% in test [2].

For the compound `O=C(COC(=O)CCN1C(=O)/C(=C\C=C\c2ccccc2)SC1=S)Nc1ccc(Br)cc1`, the values for the inhibition in test [1] and in test [2] were 38.2% (active) and 74.3% (active), respectively.

Take `O=C(NCCCN1CCOCC1)c1ccc(CNS(=O)(=O)c2ccc(Br)cc2)cc1`: the inhibition in test [1] was -18.4%; in test [2] it was 19.1%.

In the case of `O=C(NCCS(=O)(=O)N1CCN(c2ccc(F)cc2)CC1)c1ccc(Br)o1`, the inhibition is -22.6% in test [1] and -4.89% in test [2].
